Bioassay records deposited in PubChem by National Center for Advancing Translational Sciences (NCATS).
The sample as a whole holds a higher share of hits than the screen did.
Sm TGR inh: S. mansoni TGR enzyme inhibition. Q962Y6. Potency, µM (top dose mostly 114 µM), inactives show at the top dose activity change, negative = inhibition, most hits filed as inhibitors. purified TGR, DTNB reduction, TNB absorbance 405 nm. 360,000 tested, 3% active; further: potency means the concentration at half of the fitted maximal effect; on the % scale 0 is the no-effect control and ±100 the full control effect; nearly all actives have a fitted effect of over 60% in size
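First, TGR (20 nM dispensed) and NADPH were mixed with compound. Second, a 15 min room-temperature incubation followed. Third, further NADPH and then DTNB were added to start the reaction. Finally, TNB absorbance was monitored kinetically.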
Tb PYK inh: blocks Trypanosoma brucei pyruvate kinase. TbPYK enzyme, Kinase-Glo Plus ATP luminescence, 45 min. AID 624173. Potency, µM (titrated, usually from 76.8 µM), inactives show at the highest dose activity, negative = inhibition, actives largely listed as inhibitors. Q57TT1. 410,000 tested, 0.12% active; further: potency means the concentration at half of the fitted maximal effect; on the % scale 0 is the no-effect control and ±100 the full control effect; nearly all actives have a fitted effect of over 50% in size
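Activity of T. brucei pyruvate kinase was followed by Kinase-Glo Plus luminescence after the enzyme reacted 45 min at room temperature with 130 uM ADP (final) and substrate. Test compounds were added before ADP at multiple concentrations.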
FBPA Giardia inh: blocks Giardia fructose-bisphosphate aldolase activity | A8B2U2 | 290,000 tested, 0.71% active | purified Giardia FBPA | AID 2451 | Potency, µM (highest dose often 59.6 µM), without a hit: at the highest dose activity, negative = inhibition, usual class: inhibitors; further: potency means the concentration at half of the fitted maximal effect; on the % scale 0 is the no-effect control and ±100 the full control effect; nearly all actives have a fitted effect of over 55% in size
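40 nM FBPA preincubated 10 min at RT with compound (up to 57.5 uM final), then substrate plus GAPDH/TPI/NAD/arsenate coupling and diaphorase/resazurin added. Fluorescence read after 20 min at RT, 525/598 nm.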
Shiga inhibitor: blocks Shiga toxin action in Vero cells; AID 2315; 290,000 tested, 9.2% active; inhibition, % at 38.7 µM; Vero cells, Shiga toxin protein synthesis inhibition reporter; in the data active means inhibition mostly above about 28%, no sharp cut-off; inactive means mostly below about 43%; further: 0% is about no effect
LmPK inhibitor: inhibitors of Leishmania mexicana pyruvate kinase | Potency, µM (highest dose often 57.5 µM), for inactives: at the highest dose activity change, negative = inhibition, actives largely listed as inhibitors | purified LmPK, Kinase-Glo ATP luminescence, 1 h | 290,000 tested, 0.37% active | AID 1721; further: potency means the concentration at half of the fitted maximal effect; on the % scale 0 is the no-effect control and ±100 the full control effect
Target sequence (Q27686 whole entry, looked up): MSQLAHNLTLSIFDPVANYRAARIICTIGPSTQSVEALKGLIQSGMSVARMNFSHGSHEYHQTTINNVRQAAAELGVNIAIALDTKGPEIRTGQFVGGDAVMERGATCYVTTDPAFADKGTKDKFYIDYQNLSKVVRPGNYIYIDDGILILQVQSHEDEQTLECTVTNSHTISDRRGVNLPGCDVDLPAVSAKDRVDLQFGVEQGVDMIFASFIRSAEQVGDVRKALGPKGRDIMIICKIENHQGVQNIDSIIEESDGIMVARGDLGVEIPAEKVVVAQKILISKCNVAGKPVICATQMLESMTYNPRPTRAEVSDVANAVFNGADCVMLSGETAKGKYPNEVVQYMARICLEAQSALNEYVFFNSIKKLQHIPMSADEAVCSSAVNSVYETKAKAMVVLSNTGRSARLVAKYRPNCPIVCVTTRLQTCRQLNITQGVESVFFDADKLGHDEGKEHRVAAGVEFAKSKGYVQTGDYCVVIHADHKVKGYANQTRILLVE
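ATP generated from ADP (0.1 mM) and PEP (0.5 mM) by 0.1 nM LmPK over 1 h at room temperature (pH 7.2 imidazole buffer) was detected by coupled luciferase luminescence. Values were normalized to uninhibited and no-enzyme wells.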
Cycloheximide cs: counter-screen for Shiga toxin inhibitors: cycloheximide protein synthesis inhibition | AID 2314 | 300,000 tested, 12% active | max response, % | cell reporter, cycloheximide protein synthesis inhibition counterscreen; in the data active means max response mostly above about 13%, no sharp cut-off; inactive means mostly below about 14%; further: read at 38.3 µM for the half of the compounds with a filed dose; 0% is about no effect
An asterisk follows results filed as active; u = inconclusive; x = not tested or not shown; + = active, no number; [ ] = remark or other dose. Unless noted, the call rests on the fitted dose curve; in most records, active means well fitted curve in the direction sought with a large enough effect; inconclusive means small, poorly fitted or top-dose-only effect, or another doubt; inactive means no such curve, though single readings can be large; an effect the other way counts as inactive or inconclusive.

SMILES | Sm TGR inh | Tb PYK inh | FBPA Giardia inh | Shiga inhibitor | LmPK inhibitor | Cycloheximide cs
Cc1ccc(C(=O)NC(N2CCCC2)C(Cl)(Cl)Cl)cc1 (configuration not stated) | 35.5µM* | 4.6% | -1.0% | -7.4 | 1.6% | 11.5
COc1cc(Cl)ccc1OCc1cc(C(=O)N2C[C@]3(C)C[C@H]2CC(C)(C)C3)no1 | 3.0% | 1.7% | -11.3% | 111.0* | -3.1% | 71.6*
O=C(Nc1nc2ccccc2[nH]1)c1cc2ccccc2o1 | x | 2.5% | -14.2% | 54.1* | -10.6% | 34.6*
C=CCn1c(O)c(C(CC)=Nc2ccc(N(C)C)cc2)c(=O)[nH]c1=O | 31.6µM* | -14.6% | u | 5.0 | 2.0% | 5.2
O=C(O)c1ccc2c(c1)C(=O)N([C@@H](C(=O)O)C(c1ccccc1)c1ccccc1)C2=O | 10.1% | x | 11.7% | -1.7 | x | -5.6
c1ccc(-c2cc3c(-n4cccc4)ncnc3o2)cc1 | -4.1% | 0.3% | 6.8% | 101.9* | 2.2% | 68.9*
O=S(=O)(c1ccccc1)c1ncc(C(F)(F)F)cc1Cl | 3.98µM* | 3.3% | -3.2% | 15.9 | -3.9% | 17.0
S=C(NCCc1ccccc1)NCc1cccs1 | -7.7% | 0.9% | 5.1% | + | 1.5% | 54.4*
N#CCCn1c(=O)cnc2cnc(N3CCNCC3)nc21 | x | -4.0% | -0.4% | x | x | x
O=C(Nc1ccc2snnc2c1)N1CCCCC1 | 3.8% | -4.2% | 1.1% | 28.8 | -1.4% | 19.4*
CN(C)C1(CNC(=O)COc2cccc(Cl)c2)CCCCC1 | -3.7% | -0.2% | x | x | x | x
COC(=O)C1=C(C)NC(C)=C(C(=O)OCCNCc2ccccc2)C1c1cccc([N+](=O)[O-])c1 (configuration not stated) | x | x | -21.0% | -0.6 | x | -2.1
CNC(=O)C(C#N)(Cc1cc(C(C)=O)ccc1OC)Cc1cc(C(C)=O)ccc1OC | 39.8µM* | -2.7% | x | -15.2 | 2.2% | 1.6
CSc1nn(-c2ccc(C(=O)OCC(=O)NC(=O)NC(C)C)cc2)c(=S)s1 | 1.4% | -7.2% | -4.5% | 31.8 | -1.5% | 26.7*
CC(C)N1CN=C(Nc2nc3ccccc3o2)NC1 | -3.4% | 0.4% | 0.1% | 37.2* | 2.8% | 37.0*
Cc1ccc(C)c(OCc2cc(C(=O)N3CCOCC3)no2)c1 | -19.3% | -1.9% | -0.9% | 58.3* | 2.8% | 48.6*
CC[C@H](C)[C@H](NC(=O)[C@H](Cc1ccc(O)cc1)NC(=O)[C@H](Cc1cnc[nH]1)NC(=O)[C@H](CCCNC(=N)N)NC(=O)[C@H](CC(C)C)NC(=O)[C@H](C)NC(=O)[C@H](CO)NC(=O)[C@H](Cc1ccc(O)cc1)NC(=O)[C@H](Cc1ccc(O)cc1)NC(=O)[C@H](CCCNC(=N)N)NC(=O)[C@H](C)NC(=O)[C@H](CCSC)NC(=O)[C@H](CC(=O)O)NC(=O)[C@H](CCC(=O)O)NC(=O)[C@H](C)NC(=O)[C@@H]1CCCN1C(=O)[C@H](C)NC(=O)[C@H](CC(=O)O)NC(=O)[C@H](CCC(=O)O)NC(=O)CNC(=O)[C@@H]1CCCN1C(=O)[C@H](CC(N)=O)NC(=O)[C@H](CC(=O)O)NC(=O)[C@@H]1CCCN1C(=O)[C@H](CCCCN)NC(=O)[C@H](CO)NC(=O)[C@@H]1CCCN1C(=O)[C@@H](N)Cc1ccc(O)cc1)C(=O)N[C@@H](CC(N)=O)C(=O)N[C@@H](CC(C)C)C(=O)N[C@@H](CC(C)C)C(=O)N[C@H](C(=O)N[C@@H](CCCNC(=N)N)C(=O)N1CCC[C@H]1C(=O)N[C@@H](CCCNC(=N)N)C(=O)N[C@@H](Cc1ccc(O)cc1)C(N)=O)[C@@H](C)O | x | x | -1.6% | 16.8 | x | 8.4
O=C(Nc1ccccc1)N1CCSc2ccccc21 | x | -3.4% | -3.0% | 22.1 | 1.0% | 3.6
Cc1ccc(CNC(=O)CCS(=O)(=O)c2cccc3nonc23)cc1 | 25.1µM* | 1.3% | -5.8% | -21.3 | -8.2% | -4.6
COc1ccc2cc(C(=O)C3CCCN(C(=O)C4=NN(C)C(=O)CC4)C3)ccc2c1 (configuration not stated) | 2.5% | -1.7% | x | 2.5 | -1.1% | 20.5*
Cn1ncc(Cl)c1C(=O)NCc1ccc2c(c1)OCO2 | 0.0% | -5.7% | x | 35.5 | 0.6% | -0.8
CCCCc1nc2c(c3c1C[C@H](C)OC3)CN(C(=O)N[C@@H](C)c1ccccc1)CC2 | x | x | 1.0%[12.9 µM] | x | -1.7%[11.5 µM] | x
COc1ccc(C(=O)OCc2c(F)cccc2Cl)cc1S(=O)(=O)N1CCOCC1 | 5.7% | 0.0% | x | x | x | x
CCCN1CCC(=O)N([C@H](CSc2ccccc2)CC(C)C)CC1 | u | -3.4% | 1.9% | 42.0* | 3.2% | 45.2*
CCOc1ccc(CC(=O)NCC(c2cccs2)S(=O)(=O)c2ccc(F)c(C)c2)cc1 (configuration not stated) | -20.4% | 4.8% | x | x | x | x
SMILES | Sm TGR inh | Tb PYK inh | FBPA Giardia inh | Shiga inhibitor | LmPK inhibitor | Cycloheximide cs
CCOC(=O)c1ccc(NC(=O)CCn2nnc3ccccc32)cc1 | -16.6% | -13.1% | 0.9% | 41.6 | 1.4% | 12.3*
CCc1nc2c(OCc3ccc(C#N)cc3)cccn2c1N(C)C(=O)C(C)C | x | -6.0% | x | x | x | x
CC(=O)C1=C(O)C(=O)OC1c1ccc(C)cc1 (configuration not stated) | 2.9% | -5.0% | 9.6% | 16.8 | 8.1% | -5.0
COc1ccc(C(=O)N/N=C(\C)CC(=O)Nc2ccc3c(c2)OCCO3)c(OC)c1 | 3.9% | 0.4% | 10.7% | 37.4 | -0.5% | 2.8
Cc1nn(-c2ccccc2)c2nc(C3CC3)cc(C(=O)Nc3ccccc3F)c12 | 9.5% | 0.1% | x | x | x | x
O=C(NCc1nc(-c2ccccc2)cs1)c1ccccc1 | 5.7% | 1.0% | 1.0% | 29.7* | 2.7% | 19.2*
C=CCn1c(C)cc(C(=O)CSc2nnc(NC(C)C)s2)c1C | -1.1% | -3.0% | 0.8% | 3.9 | -4.0% | 7.6
CC(=O)NC(=O)c1cnn(-c2ccccc2)c1N | 10.9% | -10.6% | -5.6% | -7.4 | -7.0% | 1.4
O=C(Nc1nc2c(Cl)ccc(Cl)c2s1)C1CC1 | -17.0% | -0.4% | -3.1% | 4.6 | -3.7% | 0.9
COc1cc(/C=C/C(=O)O)cc(S(=O)(=O)NCc2ccco2)c1OC | 31.6µM* | -12.5% | -5.3% | 11.7 | 7.1% | 1.2
Cc1cccc2sc(NC(=O)Cn3cccc3)nc12 | u | 4.3% | 6.6% | 7.6 | 0.2% | -2.4
COc1ccccc1-c1nc2c(c(SCC(=O)Nc3ccccc3F)n1)Cc1c(CO)cnc(C)c1O2 | -14.3% | -0.1% | x | x | x | x
CCc1nc2c(OCc3ccc(OC)cc3)cccn2c1N(C)C(=O)c1ccco1 | x | -8.2% | x | x | x | x
C(=N\Nc1nc(Nc2ccccc2)nc(N2CCCCC2)n1)/c1ccco1 | -0.3% | x | -3.5% | 32.0* | 3.0% | 27.7*
O=C(Nc1cccs1)N1CCN(c2ncccn2)CC1 | 17.8µM* | 7.6% | -5.0% | 1.8 | -2.3% | 15.1
